Results filed as inconclusive are left out. A number with no mark means an inactive call. The source made the active and inactive calls. Calls follow the shape of the full dose curve.
Target: Acetylcholinesterase (Homo sapiens) (UniProt P22303)
Assay: Acetylcholinesterase (AChE) small molecule antagonists: fluorescence cell-based qHTS assay (AID 1347398); also: nearly all actives have a fitted effect of over 50% in size
Conditions: SH-SY5Y cells; Potency: AChE activity; series mostly up to 115 µM; activity change, negative = inhibition: at the top concentration
Excerpt: National Center for Advancing Translational Sciences [NCATS]
Division of Preclinical Innovation [DPI]
U.S. Environmental Protection Agency [EPA]
National Institutes of Environmental Health Sciences [NIEHS]
National Toxicology Program [NTP]
U.S. Food and Drug Administration [FDA]
Acetylcholinesterase (AChE) is the primary cholinesterase in the body that hydrolyzes a key neurotransmitter, acetylcholine. Inhibition of AChE activity can lead to neurotoxicity. Known inhibitors of AChE include organophosphorous pesticides (OP), chemical warfare agents, drugs, and various phytochemicals.
A homogenous cell-based assay using Amplitetrade mark Fluorimetric Acetylcholinesterase Assay Kit *Green Fluorescence* (AAT Bioquest, Sunnyvale, CA) was used to evaluate the chemicals in the Tox21 10K library that inhibit AChE activity. The assay uses Thiolite Green to quantify the thiocholine produced from the hydrolysis of acetylthiocholine by AChE from the SH-SY5Y cells. AChE can hydrolyze acetylthiocholine to create thiocholine. Thiolite Green is fluorescent when reacting with thiocholine. It has spectral properties similar to those of fluorescein. The fluorescence intensity of Thiolite Green is used to measure AChE activity. Its signal can be easily read by a fluorescence microplate reader at Ex/Em = 490/520 nm.
Tox21 Assay Protocol Summary:
For cell-based AChE assay, 2,000 SH-SY5Y cells in 4 uL/well were dispensed into black, clear-bottom 1536-well plates using a Multidrop Combi (Thermo Scientific) dispenser. The assay plates were incubated overnight at 37 C to allow cells to attach to the wells, followed by the transfer of 23 nL compound or DMSO (vehicle control) by a Pintool station (Wako Automation, CA). The plates were incubated for 30 min at 37 C and 5% CO2, followed by the addition of 4 uL of detection cocktail solution (ThioliteGreen, acetylthiocholine) into each well using Flying Reagent Dispenser (Beckman Coulter, CA) and then following 40 min incubation at room temperature. Fluorescent intensity (Ex/Em = 490/520 nm) was measured using an Envision plate reader (PerkinElmer, MA).
% is scaled to controls: 0 for no effect and ±100 for the full control effect; potency is read from the fitted curve at half-maximal effect.

Acetylcholinesterase (Homo sapiens), sequence (P22303 whole entry, looked up): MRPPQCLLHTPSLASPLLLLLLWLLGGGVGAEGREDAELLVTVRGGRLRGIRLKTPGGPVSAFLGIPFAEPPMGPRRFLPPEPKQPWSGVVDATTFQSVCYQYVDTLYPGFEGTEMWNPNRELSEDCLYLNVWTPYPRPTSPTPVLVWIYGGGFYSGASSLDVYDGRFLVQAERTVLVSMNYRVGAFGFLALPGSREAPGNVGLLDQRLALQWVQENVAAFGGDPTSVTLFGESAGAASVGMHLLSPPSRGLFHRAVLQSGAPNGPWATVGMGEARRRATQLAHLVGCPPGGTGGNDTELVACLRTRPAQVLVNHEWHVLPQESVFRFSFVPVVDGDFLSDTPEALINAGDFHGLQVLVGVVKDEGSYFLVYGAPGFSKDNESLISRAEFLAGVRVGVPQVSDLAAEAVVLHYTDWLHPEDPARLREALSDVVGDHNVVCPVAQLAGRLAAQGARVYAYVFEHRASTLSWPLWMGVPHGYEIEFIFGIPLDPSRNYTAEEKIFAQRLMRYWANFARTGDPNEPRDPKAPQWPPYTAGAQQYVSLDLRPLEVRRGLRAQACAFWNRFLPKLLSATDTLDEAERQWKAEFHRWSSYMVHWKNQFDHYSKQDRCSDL

| SMILES | activity change, negative = inhibition | Potency |
| --- | --- | --- |
| Clc1ccc(-c2ccccc2)cc1 | 0.683% |  |
| O=C(O)COc1nc(Cl)c(Cl)cc1Cl | 35.8% |  |
| c1ccc(Nc2ccc3ccccc3c2)cc1 |  | inactive |
| Clc1ccc(CCC(Cn2ccnc2)Sc2c(Cl)cccc2Cl)cc1 (stereo not given) | -10.5% [at 53.7 µM] |  |
| CCOC(=O)CC(=O)CCl | 5.93% |  |
| COc1ccc(OC)c(CC(C)N)c1 (stereo not given) | 12.4% |  |
| N#C/C=C/C#N | 4.26% |  |
| CC(Cc1ccc(C(C)(C)C)cc1)CN1C[C@@H](C)O[C@@H](C)C1 (stereo not given in full) | -6.71% |  |
| CC(C)(C)c1cc([N+](=O)[O-])cc(C(C)(C)C)c1O | -5.03% |  |
| CCN(CC)c1c([N+](=O)[O-])cc(C(F)(F)F)c(N)c1[N+](=O)[O-] | -13.3% |  |
| ClC1=C(Cl)C2(Cl)C3C(Cl)C=CC3C1(Cl)C2(Cl)Cl (stereo not given) |  | inactive |
| O=C1C=CC(=O)c2ccccc21 | -19.7% |  |
| BrCBr | 5.07% |  |
| CCC[CH2][Sn]([CH2]CCC)([CH2]CCC)[O]C(=O)c1ccccc1 | 14.5% |  |
| CCCCCCCCCC[N+](C)(C)CCCCCCCCCC |  | 56.4 µM (active) |
| O=c1oc2ccccc2c(O)c1Cc1c(O)c2ccccc2oc1=O | -11.1% [at 53.7 µM] |  |
| COC[C@H](C)N(C(=O)CCl)c1c(C)csc1C | -0.138% |  |
| CC(C)OC(=S)S | 15.8% |  |
| c1ccc2c(c1)OCC(C1=NCCN1)O2 (stereo not given) | 0.104% [at 53.7 µM] |  |
| CCCCCCCCCCCCCCC(Br)C(=O)O (stereo not given) | -13.7% |  |

| SMILES | activity change, negative = inhibition | Potency |
| --- | --- | --- |
| O=C(Nc1ccc2[nH]ccc2c1)c1cc2cc(F)ccc2n1Cc1cccc(F)c1 | -1.04% |  |
| c1ccc2cc3c(cc2c1)-c1cccc2cccc-3c12 | 0.671% |  |
| ClC1=C(Cl)[C@]2(Cl)[C@H]3[C@H]([C@H]4C=C[C@H]3C4)[C@@]1(Cl)C2(Cl)Cl | 0.713% |  |
| CC(=O)C(Cl)(Cl)Cl | -0.0494% |  |
| CCOP(=O)(NC(C)C)Oc1ccc(SC)c(C)c1 (stereo not given) |  | 15.9 µM (active) |
| Fc1cccc(Cl)c1CCl | 0.207% |  |
| CC(C)(C)OO | 2.08% |  |
| CC(Cl)CN(C)C (stereo not given) | 3.11% |  |
| N#Cc1ccccc1N | 9.89% |  |
| C=CC(=O)N(C)C | -0.869% |  |
| CC(C)OC(=O)C(O)(c1ccc(Cl)cc1)c1ccc(Cl)cc1 | -5.23% |  |
| CC(C)C(=O)Cl | -1.77% |  |
| Clc1ccc(-c2ccc(Cl)c(Cl)c2Cl)c(Cl)c1Cl | -0.259% |  |
| Clc1ccc(CSC(Cn2ccnc2)c2ccc(Cl)cc2Cl)cc1 (stereo not given) | -3.41% [at 53.7 µM] |  |
| CCOCn1c(-c2ccc(Cl)cc2)c(C#N)c(Br)c1C(F)(F)F | -5.84% |  |
| CC(C)CC(C)N (stereo not given) | 1.14% |  |
| Fc1ccc(Oc2ccnc3cc(Cl)cc(Cl)c23)cc1 | -15% |  |
| CC(C)N1C(=O)N(c2ccccc2)CSC1=NC(C)(C)C | 6.34% |  |
| C[C@]12CC[C@H](O)C[C@H]1CC[C@@H]1[C@@H]2C[C@@H](O)[C@]2(C)[C@@H](C3=CC(=O)OC3)CC[C@]12O | 0.0459% |  |
| CCCCN(CCCC)C(=S)[S-].CCCCN(CCCC)C(=S)[S-].[Zn+2] | 0.585% |  |
